{"source": "PubChem BioAssay AID434959", "about": "(Broad Institute, 2010)", "note": "Among all 30,000 compounds or so, about 110 (0.37%) were called active.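 How the source made its calls: active means delta delta Cp rounded down to an integer at or above 3, about 3 SD of DMSO wells; inactive means the rest.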 Many of the other results were omitted from the sample, so actives are more common in it than they were."}
{"assay": "YB-1 transcript reduction by qRT-PCR – cell-based, fluorescence, primary screen (AID 434959);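 further: higher means less YB-1 transcript or more CDIP transcript relative to DMSO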", "settings": "U2OS, qRT-PCR YB-1 vs CDIP delta delta Cp, 16 h; active compounds read high; zero = DMSO, each unit about twofold"}
{"compound": "COc1ccc(C#Cc2ccc3c(c2)[C@]2(C(=O)N3)[C@H](C(=O)N3CCc4cc(OC)c(OC)cc4C3)[C@H]3C(=O)O[C@H](c4ccccc4)[C@H](c4ccccc4)N3[C@@H]2c2ccc(O)cc2)cc1", "delta Cp (YB-1 minus CDIP)": "0.269 (inactive)"}
{"compound": "C[C@@H]1CN([C@H](C)CO)C(=O)Cc2cc(NC(=O)Cn3cnnn3)ccc2O[C@@H]1CN(C)S(=O)(=O)c1ccc(F)cc1", "delta Cp (YB-1 minus CDIP)": "0.145 (inactive)"}
{"compound": "COc1ccc(CN(C)C[C@H]2Oc3c(NC(=O)C4CC4)cccc3C(=O)N([C@@H](C)CO)C[C@H]2C)cc1", "delta Cp (YB-1 minus CDIP)": "-0.0719 (inactive)"}
{"compound": "Cc1noc(C)c1S(=O)(=O)Nc1ccc2c(c1)C(=O)N([C@@H](C)CO)C[C@H](C)[C@H](CN(C)C(=O)Nc1ccc(C(F)(F)F)cc1)O2", "delta Cp (YB-1 minus CDIP)": "-0.372 (inactive)"}
{"compound": "C[C@H](CO)N1C[C@H](C)[C@H](CN(C)S(=O)(=O)c2cccs2)Oc2ccc(NS(=O)(=O)c3ccccc3)cc2C1=O", "delta Cp (YB-1 minus CDIP)": "-0.379 (inactive)"}
{"compound": "Cc1ccc(/C=N/NC(=O)CCCCCCC(=O)O)o1", "delta Cp (YB-1 minus CDIP)": "-0.127 (inactive)"}
{"compound": "CCC/C=C/C(=O)OC1C(O)C23C(O)OC4(CCC5C6(C)CCC(OC7OC(C(=O)O)C(O)C(OC8OC(CO)C(O)C(O)C8OC8OC(C)C(O)C(O)C8OC8OCC(O)C(O)C8O)C7OC7OC(CO)C(O)C(O)C7O)C(C)(C)C6CCC5(C)C4(C)CC2OC(C)=O)C3CC1(C)C", "note": "(stereo unspecified)", "delta Cp (YB-1 minus CDIP)": "3.51 (active)"}
{"compound": "NCCCC[C@@H]1NC(=O)[C@@H]2C[C@H](C(=O)NCc3ccc(F)cc3)[C@H](c3ccc(O)cc3)N2C1=O", "delta Cp (YB-1 minus CDIP)": "0.142 (inactive)"}
{"compound": "CC(C)CSc1nnc(CSCc2nc(-c3ccc(Cl)cc3)cs2)n1C", "delta Cp (YB-1 minus CDIP)": "0.176 (inactive)"}
{"compound": "C[C@@H]1CCCCO[C@H](CN(C)C(=O)Nc2cccc3ccccc23)[C@@H](C)CN([C@H](C)CO)C(=O)c2cc(NC(=O)Nc3ccc4c(c3)OCO4)ccc2O1", "delta Cp (YB-1 minus CDIP)": "0.427 (inactive)"}
{"compound": "CC1(C)C2CC[C@]3(C)C(C(=O)C=C4[C@@H]5C[C@@](C)(C(=O)O)CC[C@]5(C)CC[C@]43C)[C@@]2(C)CC[C@@H]1O", "note": "(stereo partly specified)", "delta Cp (YB-1 minus CDIP)": "0.127 (inactive)"}
{"compound": "Cc1noc(C)c1NC(=O)Nc1ccc2c(c1)C(=O)N([C@H](C)CO)C[C@H](C)[C@H](CN(C)Cc1ccc(-c3ccccc3)cc1)O2", "delta Cp (YB-1 minus CDIP)": "0.364 (inactive)"}
{"compound": "C[C@@H]1CN([C@H](C)CO)C(=O)c2cccc(NS(=O)(=O)c3ccc(F)cc3)c2O[C@@H]1CN(C)C(=O)Nc1ccc(C(F)(F)F)cc1", "delta Cp (YB-1 minus CDIP)": "-0.00681 (inactive)"}
{"compound": "C/C=C(/C)C(=O)O[C@H]1CC(C)(C)C[C@H]2C3=CCC4[C@@]5(C)CC[C@H](O[C@@H]6O[C@H](C(=O)O)[C@@H](O[C@@H]7O[C@H](CO)[C@H](O)[C@H](O)[C@H]7O[C@@H]7O[C@H](CO)[C@@H](O)[C@H](O)[C@H]7O)[C@H](O)[C@H]6O[C@@H]6O[C@@H](C)[C@H](O)[C@@H](O)[C@H]6O)C(C)(C)C5CC[C@@]4(C)[C@]3(C)[C@@H](O)[C@@H](O)[C@@]12CO", "note": "(stereo partly specified)", "delta Cp (YB-1 minus CDIP)": "10.3 (active)"}
{"compound": "C[C@@H]1CCCCO[C@H](CN(C)C(=O)c2ccccc2)[C@@H](C)CN([C@H](C)CO)C(=O)c2cc(NC(=O)Nc3cccc4ccccc34)ccc2O1", "delta Cp (YB-1 minus CDIP)": "-0.0616 (inactive)"}
{"compound": "C/C(=C\\CC[C@H](CO)[C@@H]1CC[C@]2(C)C3=C(CC[C@@]12C)[C@@]1(C)CCC(=O)C(C)(C)C1CC3)C(=O)O", "note": "(stereo partly specified)", "delta Cp (YB-1 minus CDIP)": "-0.0322 (inactive)"}
{"compound": "Cc1noc(C)c1S(=O)(=O)Nc1ccc2c(c1)C(=O)N([C@@H](C)CO)C[C@H](C)[C@H](CN(C)Cc1ccc(C(=O)Nc3ccccc3N)cc1)O2", "delta Cp (YB-1 minus CDIP)": "-0.223 (inactive)"}
{"compound": "CC1=COC(O[C@@H]2O[C@H](CO)[C@@H](O)[C@H](O)[C@H]2O)C2C1CC(O)C2CO", "note": "(stereo partly specified)", "delta Cp (YB-1 minus CDIP)": "-0.367 (inactive)"}
{"compound": "COc1ccc(-c2cnc3c(c2)C(=O)N([C@H](C)CO)C[C@H](C)[C@H](CN(C)S(=O)(=O)c2ccccc2)O3)cc1", "delta Cp (YB-1 minus CDIP)": "0.828 (inactive)"}
{"compound": "C=CCN1C(=O)[C@]2(O[C@H](CCn3cc(CCO)nn3)[C@@H]([Si](C)(C)c3ccc(OC)cc3)[C@@H]2C)c2cc(N3CCOC3=O)ccc21", "delta Cp (YB-1 minus CDIP)": "-0.00312 (inactive)"}
{"compound": "O=C(/C=C/c1ccccc1)c1ccc(O[C@@H]2O[C@H](CO)[C@@H](O)[C@H](O)[C@H]2O)cc1O", "delta Cp (YB-1 minus CDIP)": "0.0338 (inactive)"}
{"compound": "Oc1ccc2c(c1)OCC1c3cc4c(cc3OC21)OCO4", "note": "(stereo unspecified)", "delta Cp (YB-1 minus CDIP)": "0.271 (inactive)"}
{"compound": "C[C@@H]1CN([C@H](C)CO)C(=O)c2cc(NC(=O)CCCN(C)C)ccc2O[C@H]1CN(C)S(=O)(=O)c1ccc(Cl)cc1", "delta Cp (YB-1 minus CDIP)": "-0.394 (inactive)"}
{"compound": "C[C@@H]1CN([C@H](C)CO)C(=O)c2cc(NS(=O)(=O)c3ccccc3)ccc2O[C@H]1CN(C)S(=O)(=O)c1cccs1", "delta Cp (YB-1 minus CDIP)": "0.37 (inactive)"}
{"compound": "N#C/C(=C\\c1ccc(O)c(O)c1)C(N)=O", "delta Cp (YB-1 minus CDIP)": "-0.313 (inactive)"}
{"compound": "Cc1ccc(-n2c(C)nc3sc4c(c3c2=O)CCC4)cc1", "delta Cp (YB-1 minus CDIP)": "5.31 (active)"}
{"compound": "C[C@@H]1CN([C@@H](C)CO)C(=O)Cc2cc(NC(=O)C3CCCCC3)ccc2O[C@@H]1CN(C)CC1CCCCC1", "delta Cp (YB-1 minus CDIP)": "0.332 (inactive)"}
{"compound": "C[C@]12C=CC(=O)C=C1CC[C@@H]1[C@@H]2C(=O)C[C@@]2(C)[C@H]1CC[C@]2(O)C(=O)CO", "delta Cp (YB-1 minus CDIP)": "1.09 (inactive)"}
{"compound": "CC1(C)CC[C@]2(C(=O)O)CC[C@]3(C)C(=CCC4[C@@]5(C)CC[C@H](OC6O[C@H](CO)[C@@H](O)[C@H](O[C@@H]7O[C@H](CO)[C@@H](O)[C@H](O)[C@H]7O)[C@H]6O)C(C)(C)C5CC[C@]43C)[C@@H]2C1", "note": "(stereo partly specified)", "delta Cp (YB-1 minus CDIP)": "-0.209 (inactive)"}
{"compound": "C[C@@H]1CN([C@H](C)CO)C(=O)c2cc(N(C)C)ccc2O[C@@H]1CN(C)S(C)(=O)=O", "delta Cp (YB-1 minus CDIP)": "-0.194 (inactive)"}
{"compound": "C[C@H]1CN([C@@H](C)CO)C(=O)c2cccc(NC(=O)Nc3ccc(F)cc3)c2O[C@@H]1CN(C)C(=O)Nc1ccc2c(c1)OCO2", "delta Cp (YB-1 minus CDIP)": "1.42 (inactive)"}
